# An excerpt weighted towards active compounds, which were near 2.2% of everything screened.
# M1 ag parental – M1 agonist counterscreen hit in parental CHO-K1 cells | Fluo-8 calcium fluorescence; scaled to maximal ATP response, vehicle zero | activation, % at 3 µM | 360,000 tested, 0.48% active | AID 602248; in the data active = activation above about 15%;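 also: untransfected CHO-K1 host cells lacking M1 receptor as counterscreen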
# ANO1 block – inhibitors of mouse TMEM16A calcium-activated chloride channel; Q8BHY3; HEK293 TMEM16A/YFP iodide influx fluorescence, ionomycin; normalized B-score (activity score, 25-100; higher = stronger inhibition) at 10 µM; 310,000 tested, 1.2% active; AID 588511;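 active = ratio plate-corrected score three or more library SD toward inhibition, starting fluorescence score within five deviations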;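 also: score derived from kinetic fluorescence span divided by baseline fluorescence per well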
# Target sequence (Q8BHY3 whole entry, looked up): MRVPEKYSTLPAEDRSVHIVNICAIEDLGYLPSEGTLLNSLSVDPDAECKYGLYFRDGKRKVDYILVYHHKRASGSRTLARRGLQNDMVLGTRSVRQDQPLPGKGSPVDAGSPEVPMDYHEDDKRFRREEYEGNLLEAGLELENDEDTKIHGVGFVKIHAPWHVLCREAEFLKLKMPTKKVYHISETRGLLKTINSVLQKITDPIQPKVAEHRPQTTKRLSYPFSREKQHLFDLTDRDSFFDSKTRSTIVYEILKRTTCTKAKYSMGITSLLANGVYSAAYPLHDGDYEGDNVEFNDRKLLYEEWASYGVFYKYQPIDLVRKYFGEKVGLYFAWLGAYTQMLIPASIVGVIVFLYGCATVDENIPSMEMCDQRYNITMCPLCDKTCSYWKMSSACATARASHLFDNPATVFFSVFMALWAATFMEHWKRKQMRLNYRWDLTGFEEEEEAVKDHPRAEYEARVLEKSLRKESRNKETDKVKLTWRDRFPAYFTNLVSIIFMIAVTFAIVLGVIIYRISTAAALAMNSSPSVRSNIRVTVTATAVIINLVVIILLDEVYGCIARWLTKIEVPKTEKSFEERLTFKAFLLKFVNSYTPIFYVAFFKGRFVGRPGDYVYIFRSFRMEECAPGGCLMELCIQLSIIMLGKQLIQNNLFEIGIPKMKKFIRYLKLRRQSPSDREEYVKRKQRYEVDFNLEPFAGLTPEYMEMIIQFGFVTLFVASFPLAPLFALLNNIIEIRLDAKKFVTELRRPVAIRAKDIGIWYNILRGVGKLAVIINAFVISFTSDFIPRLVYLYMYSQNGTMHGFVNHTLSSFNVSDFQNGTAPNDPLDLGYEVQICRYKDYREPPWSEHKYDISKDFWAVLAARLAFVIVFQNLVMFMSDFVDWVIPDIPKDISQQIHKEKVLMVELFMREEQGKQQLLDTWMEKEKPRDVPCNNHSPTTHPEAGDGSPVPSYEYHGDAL
# ANO1 activ – mouse TMEM16A channel activation, primary screen | Q8BHY3 | HEK293 TMEM16A/YFP-H148Q/I152L, iodide quench fluorescence; active compounds read low | B-score at 10 µM | 340,000 tested, 0.3% active | AID 623877;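 active = fluorescence-ratio B-score plate-corrected deviation score at least 3 library SD below zero, with starting fluorescence score within 5 deviations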;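 also: channel opened by trigger with iodide after compound preincubation; score built on the fluorescence ratio of max minus min over baseline; more negative score means more quench and so TMEM16A activation or potentiation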
# CHO-K1 Ca antag – nonselective inhibitor or artifact in parental CHO-K1 cells | ATP-induced calcium, Fluo-8 fluorescence | inhibition, % at 3 µM | 360,000 tested, 0.6% active;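 active = inhibition above a per-plate cutoff, the plate's mean sample inhibition plus 3 SD, cut at about 24% in these data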;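 also: 0% = DMSO plus EC80 ATP and 100% = DMSO alone without ATP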
# M1 PAM parental – M1 PAM counterscreen hit in parental CHO-K1 cells; ATP EC20, Fluo-8 calcium fluorescence; 0% at ATP EC20, 100% at ATP max; activation, % at 3 µM; 360,000 tested, 0.02% active; AID 602247;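 active = activation above the run cutoff, the mean activation of all test compounds plus 3 SD, cut at about 40% in these data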;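 also: peak over basal fluorescence ratio in a 140 s read after ATP addition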
# NTR1 ag – NTR1 (human) agonism. NTR1-U2OS beta-arrestin-GFP spot imaging, agonist mode. activation, % at 20 µM. 330,000 tested, 0.17% active. AID 493036;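 active = activation at or above 40% of the spot to cytoplasm intensity ratio, with at least 20 cells analyzed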;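 also: 0% = DMSO without peptide and 100% = 100 nM NTR1 peptide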
# TMEM16A reconf – re-confirmation of mouse TMEM16A chloride channel inhibitors; shares compounds with ANO1 block; HEK293 TMEM16A/YFP-H148Q, iodide quench fluorescence; ionomycin added to raise cell calcium; inhibition, % at 10 µM; 2,300 tested, 39% active; AID 652189;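 active = mean duplicate percent inhibition, scaled so buffer wells are 0 and the reference blocker 100, over three buffer SD above buffer mean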
# TMEM16A Ca cntr – alters calcium mobilization in TMEM16A HEK293 cells, counter-screen; AID 652231; TMEM16A/YFP HEK293, Fluo4 calcium mobilization; 2,300 tested, 2% active; calcium response (% of ionomycin), % at 10 µM; shares compounds with ANO1 block;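 active = duplicate-averaged calcium signal over 20% of the ionomycin maximum, relative to buffer baseline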;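 also: each well's signal is peak minus trough fluorescence divided by its pre-addition baseline; 0% = buffer wells and 100% = ionomycin wells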
# YFP-HEK293 quench – parental YFP-HEK293 iodide quench counter-screen activity; shares compounds with ANO1 block; ionomycin; YFP ratio F(max-min)/F0 at 10 µM; 2,300 tested, under 10 active;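 active = yellow fluorescent protein signal ratio exceeding the buffer control mean by over 5 SD of those controls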;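 also: ratio is mean of duplicate wells from kinetic YFP trace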
# ClC-1 inh – blocks the rat ClC-1 voltage-dependent chloride channel | shares compounds with ANO1 block | CHO ClC-1-YFP, iodide influx fluorescence quench; iodide control reads 0, buffer control 100 | ratio percent, % at 10 µM | 2,300 tested, under 10 active;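 active = duplicate-mean ratio percent above the mean of iodide-only control wells, which defines zero, plus 5 of their SD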;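 also: higher percent means stronger block of ClC-1 iodide influx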
# An asterisk follows results filed as active; i = inactive; . = no result shown.
SMILES,M1 ag parental,ANO1 block,ANO1 activ,CHO-K1 Ca antag,M1 PAM parental,NTR1 ag,TMEM16A reconf,TMEM16A Ca cntr,YFP-HEK293 quench,ClC-1 inh
CCOC(=O)N1CCC(Nc2nc3ccccc3nc2NS(=O)(=O)c2ccc(Cl)cc2)CC1,0.6,i,i,-21.3,9.9,1.8,31.5%*,i,-0.817,-144.0
CCN(CC)c1ccc(-c2nn3c(-c4ccccc4OC)nnc3s2)cc1,1.2,100*,i,-0.8,16.1,25.5,i,i,-1.05,-2.0
O=S(=O)(c1ccccc1F)N1CCN(CCOc2ccccc2)CC1,3.3,.,i,-15.6,21.6,-0.6,.,.,.,.
COc1ccc(NC(=O)C2Cc3c(-c4cccc(NC(C)=O)c4)ccnc3O2)cc1 (stereo not given),2.8,.,.,-5.5,-1.7,.,.,.,.,.
Cc1cc(C)n(-c2nc(NC(C)(C)C)nc(NC(C)(C)C)n2)n1,0.2,i,i,21.9,-9.6,0.8,.,.,.,.
CCOc1ccc(N2C(=O)CC(N3CCN(c4ccc([N+](=O)[O-])cc4)CC3)C2=O)cc1 (stereo not given),2.1,i,i,-12.2,18.0,1.4,.,.,.,.
Cc1cc(C)nc(N2CCN(c3ncnc4c3cnn4Cc3ccc(Cl)cc3Cl)CC2)n1,.,100*,.,.,.,3.4,28.5%*,i,-1.03,-20.0
Cc1ccc(C(=O)CSc2nc3ccccc3c(=O)[nH]2)cc1,0.2,100*,i,5.4,-6.3,2.0,i,i,-1.04,-12.5
CCCNC(=O)C1(C)CCN(Cc2ccc(-c3ccccc3)o2)C1 (stereo not given),1.3,.,.,-9.6,15.6,.,.,.,.,.
C[C@H](CO)N1C[C@H](C)[C@@H](CN(C)C(=O)Nc2ccc(C(F)(F)F)cc2)Oc2c(NC(=O)CCC(F)(F)F)cccc2C1=O,-0.4,.,i,1.9,-1.7,6.2,.,.,.,.
COc1ccc(NC(=O)c2[nH]c(C)c(C(C)=O)c2C)cc1,1.5,i,i,-10.1,8.9,1.3,.,.,.,.
COc1ccc(NC(=O)Cn2nnc(-c3ccccc3NS(=O)(=O)c3ccccc3)n2)cc1,7.8,100*,i,22.4,9.0,4.7,38.0%*,i,-0.845,-19.5
COc1cccc(NC(=O)C2CCN(Cc3cnn(-c4ccccc4)c3-n3cccc3)CC2)c1,2.3,25*,i,-4.7,10.1,-0.5,i,i,-1.38,-9.0
CCCSc1nnc(NC(=O)Nc2ccc(C)cc2)s1,1.6,i,i,-6.5,4.8,3.0,.,.,.,.
Cc1ccsc1C(=O)OCC(=O)c1cc(C)n(C)c1C,0.5,.,i,-13.0,-5.3,-3.0,.,.,.,.
CC1=CC(C)(C)N2C(=O)C3(SCC(=O)N3c3ccc(F)cc3)c3cc(C)cc1c32 (stereo not given),5.5,100*,i,-7.5,25.0,26.4,20.0%*,i,-1.17,-8.5
CC(=O)c1ccc(N2CCN(C(=O)CNS(=O)(=O)c3ccc4c(c3)OCCCO4)CC2)c(F)c1,4.8,.,i,5.3,-30.4,0.7,.,.,.,.
O=S(=O)(c1ccc2c(c1)OCCO2)N1CCN(c2ncnc3sccc23)CC1,8.2,25*,i,16.9,3.9,1.9,17.0%*,i,-1.05,-19.0
COCCNC(=O)c1cc2c(c(-c3cccc(C#Cc4ccc(OC)c(OC)c4)c3)n1)[C@H](CCO)N(S(=O)C(C)(C)C)C2 (stereo not given in full),13.8,.,.,-7.0,19.9,.,.,.,.,.
CCN1CCN(c2ccc(S(=O)(=O)N3CCOCC3)cc2NC(=O)CC(NC(C)=O)c2ccccc2)CC1 (stereo not given),-0.2,.,i,5.4,-20.2,.,.,.,.,.
CCCCSc1oc(-c2ccco2)nc1S(=O)(=O)c1ccccc1,-0.6,25*,i,-12.2,0.0,9.8,i,i,-0.739,-9.0
COc1ccc(NC(=O)c2csc(Cc3ccccc3)n2)cc1,1.3,25*,i,-0.7,3.9,-1.3,i,i,-1.13,-3.5
CC(C)(C)c1csc(NC(=O)c2ccccc2O)n1,13.5,25*,i,4.8,-4.4,9.1,23.0%*,i,-0.953,-2.0
COC(=O)c1ccc(C(=O)OC)c(NS(C)(=O)=O)c1,3.5,25*,i,-11.4,21.6,0.9,i,i,-0.957,-11.0
COc1cccc(/C=C2/CN(C)CC3=C2OC(N)=C(C#N)C3c2cccc(OC)c2)c1 (stereo not given),1.0,i,i,-17.9,17.3,0.0,i,i,-1.19,-10.0
SMILES,M1 ag parental,ANO1 block,ANO1 activ,CHO-K1 Ca antag,M1 PAM parental,NTR1 ag,TMEM16A reconf,TMEM16A Ca cntr,YFP-HEK293 quench,ClC-1 inh
CCc1noc(C)c1C(=O)NNC(=O)COc1ccccc1C,0.4,.,i,-9.5,0.8,0.1,.,.,.,.
CC1(C(=O)O)CCCN1C(=O)c1cccc(C(F)(F)F)c1 (stereo not given),0.9,.,.,5.0,8.9,.,.,.,.,.
O=C(/C=C/c1ccc(Cl)c([N+](=O)[O-])c1)Nc1ccc(NC(=O)c2ccco2)cc1,0.6,.,i,12.2,-8.1,.,.,.,.,.
Cc1cc2c(NCCc3ccccc3)ncnc2s1,12.5,25*,i,23.7*,-15.8,-0.1,23.5%*,i,-1.15,-14.5
CC(C)(C)c1ccc(C(=O)Nc2ccc(Cl)cc2)cc1,-0.1,i,i,-16.3,24.3,2.9,.,.,.,.
Cc1cc(N=Nc2ccccc2C(=O)O)c(C)c(C)c1O,2.1,i,i,-3.8,12.2,2.3,53.0%*,i,-1.17,-18.5
CC(=O)NC(CCS(C)(=O)=O)C(=O)Nc1cc(Cl)ccc1Cl (stereo not given),0.6,i,i,5.1,-2.7,-1.9,.,.,.,.
CC(C)C[C@@H](CN1CCC[C@H]1CN1C(=O)C(=O)NC[C@@H]1Cc1ccccc1)N1C[C@H](Cc2ccccc2)N(CC2CCCCCC2)C(=O)C1=O,0.2,.,.,-9.1,-4.3,.,.,.,.,.
CNC[C@@H](CC1CCCCC1)NC[C@H](CC(C)C)NCCc1cccc(C(F)(F)F)c1,1.7,25*,i,6.5,10.0,9.9,i,i,-1.1,-1.0
C#CCNC(=O)C[C@@H]1C[C@@]2(C(=O)OCC)CCC=C2N(Cc2ccc(Cl)cc2Cl)C1=O,-0.5,.,.,-0.9,-1.1,.,.,.,.,.
Cc1ccc(S(=O)(=O)N(C)c2ccc(OCC(=O)Nc3nc4ccccc4s3)cc2)cc1,5.5,i,i,16.7,-4.6,1.1,i,i,-0.851,-16.0
